In PubChem BioAssay (NCI):
The panel holds about 83,000 compounds, 20% with a hit somewhere; the sample as a whole holds those more often.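 In brief: 96-well plates, 48 h treatment, single concentration, percent growth endpoint.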 Values without a mark were called inactive. Calls of active or inactive are those of the source. The calls were made as follows: active = growth percent below 10; inactive = the rest.

Tested on: HL-60(TB) leukemia
Test: NCI-60 one-dose screen, 48 h (100 = growth as untreated, 0 = no growth, -100 = all killed)
Details: 10 µM unless noted

Structure (SMILES): O=C1C=CC(=O)N1c1ccccn1
- growth: 55.7%

Structure (SMILES): O=C(O)[C@@H]1c2ccccc2-c2ccccc2[C@H]1C(=O)O
- growth: 91.3%

Structure (SMILES): COc1ccc(-c2nc(Nc3ccc(F)cc3)nc(Nc3ccc4c(c3)nc(C)n4Cc3ccccc3)n2)cc1
- growth: -11.4% (active)

Structure (SMILES): Nc1c(C(=O)c2ccc(F)cc2)sc2nc3c(cc12)CCCC3
- growth: 70.2%

Structure (SMILES): COc1ccc(-c2nn(-c3cccc(Cl)c3)cc2C=C(C#N)C#N)cc1
- growth: -36.7% (active)

Structure (SMILES): O=Cc1ccc([N+](=O)[O-])s1
- growth: 81.9%

Structure (SMILES): COc1cc(NS(C)(=O)=O)ccc1Cc1c2ccccc2nc2ccccc12
- growth: -2.45% (active)

Structure (SMILES): N#Cc1cccc(-c2c(-c3ccc4ccccc4c3)oc3ccccc3c2=O)c1
- growth: 6.17% (active)

Structure (SMILES): CC#Cc1nc2ccccc2c(=O)[nH]1
- growth: 11.4%

Structure (SMILES): CN1CCN(CC#CCn2c3c(c4ccccc42)C[C@]2(C)[C@H]4CC[C@@H]5[C@H]6[C@H]7OC(=O)[C@@]6(CCC7(C)C)CC[C@@]5(C)[C@]4(C)CC[C@H]2C3(C)C)CC1
- growth: 66.3%

Structure (SMILES): C=C(C)[C@@H]1CC[C@]2(C(=O)O)CC[C@]3(C)[C@H](CC[C@@H]4[C@@]5(C)C[C@@H](Cc6cn(CCO[C@@H]7O[C@H](COC(C)=O)[C@H](OC(C)=O)[C@H](OC(C)=O)[C@H]7OC(C)=O)nn6)[C@H](O)C(C)(C)[C@@H]5CC[C@]43C)[C@@H]12
- growth: 37.9%

Structure (SMILES): Cc1ccccc1NC(=O)c1sc2nc(C)c(C(=O)/C=C/c3ccccc3)cc2c1N
- growth: 8.8% (active)
